Screening data deposited in PubChem BioAssay by National Center for Advancing Translational Sciences (NCATS).
Most compounds without a hit are left out; they make up all but 19% or so of the library.
TDP1 cell CPT: DT40-hTDP1 cell growth loss with CPT; chicken DT40 Tdp1-/-;hTDP1 cells + 20 nM CPT, ATP luminescence, 48 h; Potency, µM (doses to about 46.2 µM), usual class: inhibitors; 420,000 compounds, 12% hits; AID 686979; note: nearly all actives have a fitted effect of over 55% in size
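Cell growth measured by CellTiter-Glo luminescence after a minimum 48 h, 37 C compound exposure with 20 nM CPT in Tdp1-knockout DT40 cells stably expressing hTDP1, seeded 400/well; qHTS titration format.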
RORgamma inh: ROR gamma (mouse) transcription inhibition. Drosophila S2 Gal4-RORgamma UAS-luciferase reporter, 20 h. Potency, µM (top dose mostly 53.6 µM), most hits filed as inhibitors. AID 2551. P51450. 310,000 compounds, 5.4% hits; note: nearly all actives have a fitted effect of over 60% in size
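Using a luciferase readout, inhibitors were identified by reduced reporter activity in Drosophila cells coexpressing a copper-inducible Gal4–ROR gamma fusion and UAS-driven Photinus luciferase, incubated 20 hr after 700 uM copper sulfate.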
VP16 counter: Gal4-VP16 reporter inhibition counter-screen; 310,000 compounds, 3.5% hits; AID 2546; Drosophila S2 Gal4-VP16 UAS-luciferase, luminescence, 20 h; Potency, µM (series often up to 53.6 µM), hits mostly inhibitors;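 note: Gal4-VP16 expression switched on by copper sulfate through the metallothionein promoter; nearly all actives have a fitted effect of over 50% in size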
TDP1 inh: TDP1 (human) enzyme inhibition; Potency, µM (series often up to 130 µM), actives largely listed as inhibitors; AID 485290; Q9NUW8; 350,000 compounds, 0.28% hits; recombinant TDP1, AlphaScreen DNA substrate cleavage; note: nearly all actives have a fitted effect of over 40% in size
Target sequence (Q9NUW8 whole entry, looked up): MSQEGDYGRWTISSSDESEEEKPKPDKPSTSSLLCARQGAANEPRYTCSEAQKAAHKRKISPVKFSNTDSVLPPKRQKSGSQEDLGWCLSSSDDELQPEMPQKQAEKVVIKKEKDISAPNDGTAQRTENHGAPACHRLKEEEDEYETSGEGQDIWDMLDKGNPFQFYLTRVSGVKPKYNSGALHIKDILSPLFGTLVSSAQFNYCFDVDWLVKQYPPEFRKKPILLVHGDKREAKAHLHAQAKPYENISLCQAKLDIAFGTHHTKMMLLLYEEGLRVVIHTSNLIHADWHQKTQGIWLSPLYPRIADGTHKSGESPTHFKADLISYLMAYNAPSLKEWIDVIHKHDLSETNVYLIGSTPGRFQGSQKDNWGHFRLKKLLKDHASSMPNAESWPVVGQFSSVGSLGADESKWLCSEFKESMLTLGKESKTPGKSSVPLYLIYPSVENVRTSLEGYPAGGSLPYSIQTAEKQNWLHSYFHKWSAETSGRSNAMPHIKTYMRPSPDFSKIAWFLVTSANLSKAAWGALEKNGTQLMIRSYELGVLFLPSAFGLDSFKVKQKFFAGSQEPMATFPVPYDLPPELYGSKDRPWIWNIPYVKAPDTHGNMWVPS
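AlphaScreen read-out: signal falls as enzyme removes the 3' tyrosine-FITC from a 5'-biotinylated DNA oligo (15 nM, 5 min, RT). Enzyme was E. coli-made recombinant Tdp1 at 1 nM, exposed to compound for 15 min beforehand; beads 10 ug/ml, 10 min.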
TDP1 cell noCPT: qHTS for Inhibitors of human tyrosyl-DNA phosphodiesterase 1 (TDP1): qHTS in cells in absence of CPT. Potency, µM (series often up to 46.2 µM), most hits filed as inhibitors. 420,000 compounds, 15% hits. DT40 Tdp1-/- hTDP1 cells, no CPT, ATP luminescence, 48 h; note: nearly all actives have a fitted effect of over 55% in size
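Stably hTDP1-transfected Tdp1-null chicken DT40 cells were treated with library compounds minus camptothecin and grown for at least 48 hr at 37 °C, after which cellular ATP was quantified by luminescence.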
Of the large screens only hits and unclear results are named; the others gave an inactive call. Calls come from the whole dose curve; as a rule, active = well fitted curve in the direction sought with a large enough effect; inconclusive = small, poorly fitted or top-dose-only effect, or another doubt; inactive = no such curve, though single readings can be large; an effect the other way counts as inactive or inconclusive.

CNC(=O)c1sc(N2N=C3/C(=C/c4ccccc4)CCCC3C2c2ccccc2)nc1C (stereo not drawn)	TDP1 cell CPT inconclusive, TDP1 cell noCPT 13µM
CC1=NOC(=O)/C1=C/c1ccc(O)c(Cl)c1	TDP1 cell CPT inconclusive, RORgamma inh 11µM, VP16 counter 16µM, TDP1 cell noCPT 9.2µM (no result: TDP1 inh)
O=[N+]([O-])c1ccc(CS(=O)Cc2ccccc2)cc1 (stereo not drawn)	none (no result: RORgamma inh, VP16 counter, TDP1 inh)
Cc1ccccc1NC(=S)N(C)C1(c2ccccc2Cl)CCCCC1=O (stereo not drawn)	RORgamma inh inconclusive, TDP1 cell noCPT inconclusive
Cn1c(SCc2ccc(F)cc2Cl)nc2ccccc2c1=O	TDP1 cell CPT inconclusive, TDP1 cell noCPT 15µM (no result: RORgamma inh, VP16 counter)
Cc1cc(=O)oc2c3c(ccc12)OCN(Cc1ccccc1Cl)C3	none (no result: TDP1 cell CPT, RORgamma inh, VP16 counter, TDP1 cell noCPT)
CC(C)(C)OC(=O)N1CCC(c2c(C(=O)NCc3ccccc3)cnn2-c2cccc(F)c2)CC1	TDP1 cell CPT inconclusive, TDP1 cell noCPT 18.4µM (no result: RORgamma inh, VP16 counter)
N#C/C(=N\Nc1cccc(C(F)(F)F)c1)C(=O)c1ccsc1	TDP1 cell CPT 5.2µM, RORgamma inh inconclusive, VP16 counter inconclusive, TDP1 cell noCPT 5.8µM
Cc1cccc(C(=O)NCC(=O)OCC(=O)NC2CCCCC2)c1	none (no result: RORgamma inh, VP16 counter)
CCOc1ccc2nc(N(Cc3cccnc3)C(=O)C3CCCCC3)sc2c1	TDP1 cell CPT inconclusive (no result: RORgamma inh, VP16 counter)
S=C(NCCCc1cnc[nH]1)NCCCN(Cc1ccc(Cl)cc1)c1ncc(Br)cn1	TDP1 cell CPT 13µM, TDP1 cell noCPT 7.9µM (no result: RORgamma inh, VP16 counter, TDP1 inh)
FC(F)(F)c1cc(Cc2nc3ccccc3n2C(CCc2ccccc2)c2nc3ccccc3[nH]2)cc(C(F)(F)F)c1 (stereo not drawn)	TDP1 cell CPT 7.3µM, TDP1 cell noCPT 7.3µM (no result: RORgamma inh, VP16 counter, TDP1 inh)
C(#Cc1ccc(C#CCN2CCCC2)cc1)CN1CCCC1	TDP1 cell CPT inconclusive, TDP1 cell noCPT 21µM
COc1ccc(OC)c(CCNC(=O)c2c(C)oc3ncn(CC(C)C)c(=O)c23)c1	TDP1 cell CPT inconclusive, TDP1 cell noCPT 18µM (no result: RORgamma inh, VP16 counter)
COc1ccc(C2N(S(=O)(=O)c3ccccc3)CCN2S(=O)(=O)c2ccc(C)cc2)cc1 (stereo not drawn)	TDP1 cell CPT 16µM, TDP1 cell noCPT 14µM
Cc1cc(C)c(OCC(=O)Nc2nnc(-c3ccco3)o2)c(C)c1	RORgamma inh 13µM, VP16 counter inconclusive
CCOC(=O)c1oc2ccc(S(=O)(=O)n3nc(-c4cc(OC)c(OC)c(OC)c4)cc3N)cc2c1C	TDP1 cell noCPT inconclusive
CCCCCCn1c(=O)n2n(c1=O)[C@@H]1CN(S(=O)(=O)c3ccc(C)cc3)C[C@]1(O)[C@@H](OC(=O)Nc1cccs1)C2	TDP1 cell CPT 23µM, TDP1 cell noCPT 26µM (no result: RORgamma inh, VP16 counter, TDP1 inh)
O=C1[C@@H]2[C@H](C(=O)N1Cc1cccnc1)[C@H]1C=C[C@@H]2C1	none
Cc1ccc(S(=O)(=O)N2CCC(=O)N([C@H](COCc3ccc(Cl)cc3Cl)Cc3ccccc3)CC2)cc1	TDP1 cell CPT inconclusive, TDP1 cell noCPT 23.1µM (no result: RORgamma inh, VP16 counter, TDP1 inh)
Cc1ccc(S(=O)(=O)NC(=O)NC2=NC(C)(C)N(c3ccc(Cl)c(Cl)c3)C(N)=N2)cc1	TDP1 cell CPT 0.92µM, TDP1 cell noCPT 1µM (no result: RORgamma inh, VP16 counter, TDP1 inh)
O=C(Nc1cccc(Cl)c1)C1C2CCC3C(CCC21)C3(Cl)Cl (stereo not drawn)	TDP1 cell CPT inconclusive, RORgamma inh inconclusive, VP16 counter inconclusive, TDP1 cell noCPT 16µM
CCC(=O)N1CCCN(S(=O)(=O)c2ccc(C)cc2)C1c1ccc(OC)cc1 (stereo not drawn)	TDP1 cell noCPT 15µM (no result: TDP1 inh)
Cc1cccc(OCC(O)CN2CCc3ccccc3C2)c1 (stereo not drawn)	TDP1 cell CPT inconclusive, TDP1 cell noCPT inconclusive
COc1ccc(C(=O)Nn2c(C)nnc2-n2nc(C)cc2C)cc1OC	none
c1ccc(-c2nnc3sc(-c4csc5c4CCCC5)nn23)cc1	TDP1 cell CPT 21µM, RORgamma inh 6.3µM, VP16 counter inconclusive, TDP1 cell noCPT inconclusive
COc1ccc(-c2c(C(C)=O)c(C)nc3sc4c(c23)NC(c2ccccc2)NC4=O)cc1 (stereo not drawn)	none
Cc1c(NC(=S)N/C(=N/S(=O)(=O)c2ccccc2)c2ccccc2)c(=O)n(-c2ccccc2)n1C	none
Cn1cc(/C=C(\C#N)C(=O)Nc2ncc(Cc3ccc(Cl)cc3)s2)c2ccccc21	RORgamma inh 2µM, VP16 counter 2.5µM, TDP1 cell noCPT inconclusive
CC(C)CC(N)c1csc(Nc2cc(Oc3ccccc3)ncn2)n1 (stereo not drawn)	TDP1 cell CPT 23µM, TDP1 cell noCPT 21µM (no result: RORgamma inh, VP16 counter, TDP1 inh)
Cc1ccc(S(=O)(=O)N(CCc2ccccc2)CC(=O)Nc2ccccc2C)cc1	none (no result: TDP1 cell CPT, RORgamma inh, VP16 counter, TDP1 cell noCPT)
c1ccc2c(C3OCC4(CCCC4)CO3)cccc2c1	TDP1 cell noCPT inconclusive (no result: RORgamma inh, VP16 counter, TDP1 inh)
CCOC(=O)c1cnc2c(ccc3ccccc32)c1Nc1ccc(OCC)cc1	TDP1 cell CPT inconclusive (no result: RORgamma inh, VP16 counter)
CCCSc1nc(N2CCCC2)c2c(c1C#N)CC(C)(C)OC2	TDP1 cell CPT inconclusive, TDP1 cell noCPT inconclusive
COc1ccc(S(=O)(=O)Nc2ccccc2OC)cc1NC(=O)Cc1cccs1	TDP1 cell CPT inconclusive, TDP1 cell noCPT 21µM
CC(=O)N1N=C(N)SC1c1ccc(Cl)c(Cl)c1 (stereo not drawn)	TDP1 cell noCPT inconclusive (no result: RORgamma inh, VP16 counter, TDP1 inh)
COc1ccc(NC(=O)Nc2nnc(C(C)C)s2)cc1	TDP1 cell noCPT inconclusive
COCCn1c(SCC(=O)Nc2ccc(NC(C)=O)cc2)nc2c([nH]c3ccccc32)c1=O	none
O=C(NN1C(=O)c2ccccc2NC1c1cccnc1)c1ccc([N+](=O)[O-])cc1 (stereo not drawn)	TDP1 cell CPT inconclusive
CC(C)(C)CC(C)(C)N=C1NS(=O)(=O)c2cc([N+](=O)[O-])ccc21	TDP1 cell CPT inconclusive, TDP1 cell noCPT 14.6µM
Oc1ccc(Br)cc1-c1cc(-c2ccccc2Cl)[nH]n1	TDP1 cell CPT inconclusive, RORgamma inh 2.82µM, TDP1 cell noCPT inconclusive
CCn1c2ccccc2c2cc(C3C(C#N)=C(C)NC(C)=C3C#N)ccc21	none
COC(=O)c1ccc(N2NC(=O)/C(=C/c3cc(OC)c(O)c(OC)c3)C2=O)cc1	TDP1 cell noCPT inconclusive (no result: TDP1 inh)
Cn1nc(-c2ccc(OCC(N)=O)cc2)c2ccccc2c1=O	none
Cc1ccc(C)c(NC(=O)c2cc(S(=O)(=O)NCc3ccccc3)ccc2F)c1	TDP1 cell CPT inconclusive, TDP1 cell noCPT inconclusive (no result: RORgamma inh, VP16 counter)
CCn1c(COc2ccc(C)cc2)nc2ccccc21	TDP1 cell CPT inconclusive, RORgamma inh 8.91µM, VP16 counter inconclusive, TDP1 cell noCPT inconclusive
Cc1cccc(CCNS(=O)(=O)c2ccc3c(c2)NC(=O)CS3)c1	none
Cc1ccc(F)cc1NC(=O)CCc1c(C)nn(-c2ccc(N3CCCC3)nn2)c1C	TDP1 cell CPT inconclusive, TDP1 cell noCPT inconclusive (no result: RORgamma inh, VP16 counter)
N#Cc1cccc(NC(=O)CN2C(=O)NC3(CCCCCC3)C2=O)c1	none (no result: RORgamma inh, VP16 counter)
CC1(C)OC(=O)C(C(c2ccccc2)C(C#N)C(N)=O)=C(O)O1 (stereo not drawn)	none
CN(Cc1ccccc1)C(=O)c1ccc(Nc2nc(C(N)Cc3ccccc3)cs2)nc1 (stereo not drawn)	TDP1 cell CPT 14.6µM, TDP1 cell noCPT 13µM (no result: RORgamma inh, VP16 counter, TDP1 inh)
CCCCCCSc1ccc([C@H]2N[C@@](C)(C(=O)OC)[C@H]3C(=O)N(C)C(=O)[C@@H]23)cc1	TDP1 cell CPT 21µM (no result: RORgamma inh, VP16 counter)
